Active and inactive are the calls of the source.
Tested on: Wnt5a (protein binding on small-molecule microarray)
Test: Wnt5a binders on small-molecule microarray, primary screen, biophysical, 635/667 nm fluorescence (AID 1142);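 also: fluorescence read at 667 nm with signal to noise per printed feature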
Settings: 635 nm fluorescence, higher = more signal

Row | SMILES | composite z-score
1 | O=C(NCC(O)CO)[C@]1(Cc2ccccc2)N=C(c2ccc(OCCCO)cc2)O[C@@H]1c1ccccc1 (stereo partly specified) | 0.454
2 | O=C(CS)NCCCCCNC(=O)[C@H]1C[C@H]2C(=O)N3CCC[C@H]3C(=O)N2[C@H]1c1ccc(O)cc1 | 0.143
3 | COc1cccc([C@H]2N[C@H](C(=O)O)CC[C@@H]2C)c1 | 0.04
4 | CC(C)[Si]1(C(C)C)O[C@@H](c2ccccc2)c2cc(C3CC3)nc(-c3ccc(Oc4ccccc4)cc3)c21 | -0.217
5 | CC(=O)Nc1ccc([C@H]2[C@H](C)CC[C@H]3C(=O)N4[C@@H](CC[C@@H](C)[C@@H]4c4ccc(NC(C)=O)cc4)C(=O)N32)cc1 | 0.165
6 | COc1cc2c(cc1OC)CN(C(=O)[C@@H]1[C@H]3C(=O)O[C@H](c4ccccc4)[C@H](c4ccccc4)N3[C@H](c3ccccc3OCCO)[C@@]13C(=O)Nc1ccccc13)CC2 | 0.406
7 | [N-]=[N+]=NCc1ccccc1C[C@@]1(C(=O)N2CCOCC2)N=C(c2ccc(OCCCO)cc2)O[C@@H]1c1ccccc1N=[N+]=[N-] | 0.994
8 | C=CC[C@]1(C(=O)OC)N=C(c2ccc(OCCCO)cc2)O[C@H]1c1ccccc1CN=[N+]=[N-] | 0.832
9 | CO[C@]12C=C(Br)[C@@H](C[C@@H]1c1ccccc1)[C@@]1(CO1)C2=O | -0.002
10 | C[C@]1(C(=O)NCc2ccccc2)c2ccccc2C(=O)N(Cc2cc(C(F)(F)F)cc(C(F)(F)F)c2)[C@H]1c1ccc(CO)cc1 | 0.944

Tested on: not listed separately
Test: cell viability in Huh7 cells, primary screen, cytotoxicity control for HCV replication inhibitor project, CellTiter-Glo luminescence, basal, 48 h (AID 1143);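 also: Huh7 hepatoma cells carrying a hepatitis C replication reporter with no stimulus; test concentration not given here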
Settings: Huh7 HCV replicon, higher = more signal, called active from +8 up or from −8 down

Row | SMILES | z-score
11 | C=C(COC)/C(=C/C[C@@H](OC(C)=O)c1cccc(OCCO)c1)c1cc(C(=O)OC)ccc1OC | -1.42 (inactive)
12 | CC(C)(C)OC(=O)CC[C@]1(C(=O)NCCN2CCOCC2)N=C(c2ccc(OCCCO)cc2)O[C@H]1c1ccccc1CN=[N+]=[N-] | -1.11 (inactive)
13 | CC(=O)NCCCC[C@@H]1NC(=O)[C@@H]2C[C@H](C(=O)NCCCCCCN(C)C)[C@H](c3ccc(O)cc3)N2C1=O | -0.849 (inactive)
14 | Cc1ccc(S[C@]2(C(=O)O)CC(=O)N(Cc3ccccc3)[C@@H]2c2ccc(CO)cc2)cc1 | -1.22 (inactive)
15 | O=C1c2ccccc2[C@](Cc2ccccc2I)(C(=O)NCC(F)(F)F)[C@H](c2ccc(CO)cc2)N1Cc1ccccc1C(F)(F)F | -0.254 (inactive)
16 | O=C1OCCC=C[C@H]2OC34C=CCN(Cc5ccccc5)C(=O)[C@H]3N(CCO)C(=O)[C@@H]4C12 (stereo partly specified) | -4.38 (inactive)
17 | C=CCNC(=O)[C@H]1[C@@H]2C(=O)O[C@@H](c3ccccc3)[C@@H](c3ccccc3)N2[C@@H](c2ccccc2OCCO)[C@]12C(=O)N(C(=O)OCCOC)c1ccc(C#CCC(C(=O)OC)C(=O)OC)cc12 | -3.84 (inactive)
18 | COc1ccc([Si](C)(C)[C@H]2[C@H](CC(=O)N3Cc4ccccc4C[C@H]3CO)O[C@@]3(C(=O)N(Cc4cccc(N5CCOC5=O)c4)c4ccccc43)[C@@H]2C)cc1 | -3.32 (inactive)
19 | CC(C)N1CC=CC23O[C@@H]4/C=C\CCCOC(=O)C4[C@H]2C(=O)N(CCO)[C@@H]3C1=O (stereo partly specified) | -1.04 (inactive)
20 | CC(C)CN1C(=O)[C@@]2(Cc3ccccc31)c1ccccc1C(=O)N(C1CCCCC1)[C@H]2c1ccc(CO)cc1 | -2.02 (inactive)
21 | COc1cccc([C@@H]2[C@@H](C)CC[C@H]3C(=O)N4[C@H](c5cccc(OC)c5)[C@@H](C)CC[C@H]4C(=O)N23)c1 | -1.88 (inactive)
22 | CO[C@H]1COC(=O)[C@H](Cc2ccccc2)NC(=O)CC=C[C@@H](C)[C@H](OC)COC(=O)CC=C[C@@H]1C | -1.21 (inactive)
23 | CO[C@H]1COC(=O)[C@@H](OCc2ccccc2)C=C[C@H](C)[C@@H](OC)COC(=O)[C@H](OCc2ccccc2)C=C[C@@H]1C | -2.26 (inactive)
24 | O=C1O[C@@H](c2ccccc2)[C@@H](c2ccccc2)N2[C@@H](c3ccc(O)cc3)[C@]3(C(=O)Nc4ccccc43)[C@@H](C(=O)N3CCN(c4ncccn4)CC3)[C@H]12 | -5 (inactive)
25 | O=C1O[C@@H](c2ccccc2)[C@@H](c2ccccc2)N2[C@@H](c3ccc(O)cc3)[C@]3(C(=O)Nc4ccc(C#CC5(O)CCCCCC5)cc43)[C@@H](C(=O)Nc3nc4ccccc4s3)[C@H]12 | -2.23 (inactive)
26 | C=CC[C@]1(C(N)=O)N=C(c2ccc(OCCCO)cc2)O[C@H]1c1ccccc1CN=[N+]=[N-] | -4.28 (inactive)
27 | COCCOC(=O)N1C(=O)[C@@]2(c3cc(C#CCCO)ccc31)[C@H](C(=O)N1CCCCCCC1)[C@H]1C(=O)O[C@H](c3ccccc3)[C@H](c3ccccc3)N1[C@@H]2c1ccc(O)cc1 | -4.07 (inactive)
28 | C=CCOC(=O)[C@@H]1[C@H]2C(=O)O[C@H](c3ccccc3)[C@H](c3ccccc3)N2[C@H](c2ccc(OCCOC(=O)[C@H]3C[C@H]4C(=O)N5CCC[C@H]5C(=O)N4[C@H]3c3ccc(O)cc3)cc2)[C@@]12C(=O)Nc1ccccc12 | -3.23 (inactive)

Row | SMILES | z-score
29 | CO[C@H]1COC(=O)CC=C[C@@H](C)COC(=O)[C@@H](C)NC(=O)CC=C[C@@H]1C | -3.48 (inactive)
30 | C=CCN1C(=O)[C@@]2(O[C@@H](CCn3cc([C@H](O)c4ccccc4)nn3)[C@H]([Si](C)(C)c3ccc(OC)cc3)[C@H]2C)c2cc(N3CCOC3=O)ccc21 | -6.15 (inactive)
31 | CCCC/C=C/[C@H]([C@@H](O)Cc1ccccc1)N(CC#Cc1ccccc1)Cc1ccccc1Br | -0.677 (inactive)
32 | CCOC(=O)[C@H]1C/C=C/C[C@H](C(=O)OCC)C(=O)O[C@H]2[C@@H](OC)O[C@H](CO)[C@@H](OC(=O)Nc3ccc(Br)cc3)[C@@H]2OC1=O | -6.64 (inactive)
33 | COC(=O)c1c(CC[C@@H](CO)NC(=O)N[C@H](Cn2cc(-c3cncn3C)nn2)C(C)C)oc(C(C)=O)c1C(=O)OC | -3.48 (inactive)
34 | COc1ccc([Si](C)(C)[C@H]2[C@H](CCO)O[C@@]3(C(=O)N(Cc4ccc(N5CCCCC5=O)cc4)c4ccccc43)[C@@H]2C)cc1 | -3.56 (inactive)
35 | O=C1c2ccccc2[C@](Cc2ccccc2I)(C(=O)O)[C@H](c2ccc(CO)cc2)N1C1CCCCC1 | -4.42 (inactive)
36 | CCCNC(=O)[C@@]1(Sc2ccc(C)cc2)CC(=O)N(Cc2ccccc2Cl)[C@@H]1c1ccc(CO)cc1 | -6.06 (inactive)
37 | O=C(NCC(O)CO)[C@]1(Cc2ccccc2)N=C(c2ccc(OCCCO)cc2)O[C@@H]1c1ccccc1 (stereo partly specified) | -3.91 (inactive)
38 | O=C(CS)NCCCCCNC(=O)[C@H]1C[C@H]2C(=O)N3CCC[C@H]3C(=O)N2[C@H]1c1ccc(O)cc1 | -0.564 (inactive)
39 | COc1cccc([C@H]2N[C@H](C(=O)O)CC[C@@H]2C)c1 | -3.79 (inactive)
40 | CC(C)[Si]1(C(C)C)O[C@@H](c2ccccc2)c2cc(C3CC3)nc(-c3ccc(Oc4ccccc4)cc3)c21 | -0.313 (inactive)
41 | CC(=O)Nc1ccc([C@H]2[C@H](C)CC[C@H]3C(=O)N4[C@@H](CC[C@@H](C)[C@@H]4c4ccc(NC(C)=O)cc4)C(=O)N32)cc1 | -0.446 (inactive)
42 | COc1cc2c(cc1OC)CN(C(=O)[C@@H]1[C@H]3C(=O)O[C@H](c4ccccc4)[C@H](c4ccccc4)N3[C@H](c3ccccc3OCCO)[C@@]13C(=O)Nc1ccccc13)CC2 | -2.96 (inactive)
43 | [N-]=[N+]=NCc1ccccc1C[C@@]1(C(=O)N2CCOCC2)N=C(c2ccc(OCCCO)cc2)O[C@@H]1c1ccccc1N=[N+]=[N-] | -3.63 (inactive)
44 | C=CC[C@]1(C(=O)OC)N=C(c2ccc(OCCCO)cc2)O[C@H]1c1ccccc1CN=[N+]=[N-] | -3.72 (inactive)
45 | CO[C@]12C=C(Br)[C@@H](C[C@@H]1c1ccccc1)[C@@]1(CO1)C2=O | -1.7 (inactive)
46 | C[C@]1(C(=O)NCc2ccccc2)c2ccccc2C(=O)N(Cc2cc(C(F)(F)F)cc(C(F)(F)F)c2)[C@H]1c1ccc(CO)cc1 | -5.26 (inactive)
